Test systems include HCT-15 colon; HT29 colon; SNB-75 CNS; SNB-19 CNS; U251 CNS; PC-3 prostate; SK-MEL-5 melanoma; UACC-62 melanoma; LOX IMVI melanoma; SK-MEL-2 melanoma; SN12C renal; UO-31 renal; TK-10 renal; ACHN renal; CAKI-1 renal; A498 renal; MOLT-4 leukemia; EKVX NSCLC; CCRF-CEM leukemia; SK-MEL-28 melanoma.
What all share (test): NCI-60 one-dose screen, 48 h (100 = growth as untreated, 0 = no growth, -100 = all killed)
Conditions in all cases: 10 µM

Compounds without any hit were thinned out: in the full panel of roughly 83,000, 20% have a hit.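 Negative percent growth values reflect cell death: -40 means 40% of the cells present at the start died, and -100 means all died.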 Values without a mark were called inactive. Active and inactive are the calls of the source. Rule for the calls: active = growth percent below 10; inactive = the rest.

Regarding `COc1ccc(CCN2C(=O)/C(=C/c3csc(C#N)n3)SC2=S)cc1`, the growth with HCT-15 colon was -51.7% (active); in the assay on HT29 colon, -49.4% (active); with SNB-75 CNS, 53.2%; in the assay with SNB-19 CNS it was 72.2%; in the assay on U251 CNS, 21.4%; with PC-3 prostate, 32.8%. Besides, the growth with SK-MEL-5 melanoma was 36.6%; with UACC-62 melanoma, -26.6% (active); in the assay on LOX IMVI melanoma, -78.5% (active); with SK-MEL-2 melanoma, -0.186% (active); in the assay on SN12C renal it was -38.2% (active); with UO-31 renal, -43.9% (active). Further, the growth is 13.3% in the assay on TK-10 renal; 4.4% (active) with ACHN renal; -0.602% (active) in the assay on CAKI-1 renal; 61.4% in the assay with A498 renal; -11.2% (active) with MOLT-4 leukemia.
As for `Cc1nc(Nc2nc(C)c3ccc(OCCN4CCOCC4)cc3n2)[nH]c(=O)c1C`, the growth in the assay on HCT-15 colon is -48.7% (active); with HT29 colon, -56.9% (active); in the assay on SNB-75 CNS, 25.9%; in the assay on SNB-19 CNS it was -2.34% (active); in the assay with U251 CNS, 8.71% (active); in the assay with PC-3 prostate it was 11.5%. The growth is -97.1% (active) with SK-MEL-5 melanoma; -84.6% (active) in the assay on UACC-62 melanoma; -51.7% (active) in the assay with LOX IMVI melanoma; -90.3% (active) with SK-MEL-2 melanoma; -3.4% (active) in the assay with EKVX NSCLC; -10.4% (active) with SN12C renal. The growth with UO-31 renal is -63.8% (active); with TK-10 renal, 17.6%; in the assay with ACHN renal it was -50.2% (active); with CAKI-1 renal, -38.4% (active); in the assay with A498 renal, -79% (active); in the assay on CCRF-CEM leukemia, -7.55% (active). In addition, the growth in the assay on MOLT-4 leukemia was 1.13% (active).
With `O=c1[nH]c2ccccc2cc1CSc1ccc(Nc2nccc(-c3ccc(C(F)(F)F)cc3)n2)cc1`, the growth was 29.7% in the assay with HCT-15 colon; 28.8% in the assay on HT29 colon; 19.1% in the assay with SNB-75 CNS; 33.1% in the assay with SNB-19 CNS; -26.4% (active) in the assay on U251 CNS; 43.8% with PC-3 prostate. Moreover, the growth in the assay with SK-MEL-5 melanoma was 89.2%; with UACC-62 melanoma it was 81.9%; in the assay on LOX IMVI melanoma, 15.5%; with SK-MEL-2 melanoma, 85.4%; in the assay on EKVX NSCLC, 7.65% (active); in the assay on SN12C renal it was -19.7% (active). For the same compound, the growth was 5.37% (active) with UO-31 renal; -6.8% (active) with TK-10 renal; -29.1% (active) with ACHN renal; 12.7% with CAKI-1 renal; -50.2% (active) with A498 renal; 75% in the assay with CCRF-CEM leukemia. Also, the growth in the assay with MOLT-4 leukemia is 55.6%.
`COc1cc2oc(-c3cccc(C(=O)Nc4ccc(Cl)cc4)c3)cc(=O)c2c(OCCNC(=O)CNC(=O)OC(C)(C)C)c1OC`: the growth was 40.9% in the assay on HCT-15 colon; 63.2% in the assay with HT29 colon; 74.9% with SNB-75 CNS; 78.9% in the assay on SNB-19 CNS; 74.8% with U251 CNS; 57.2% in the assay with PC-3 prostate. For the same compound, the growth in the assay on SK-MEL-5 melanoma was 31.2%; with UACC-62 melanoma, 81%; with SK-MEL-28 melanoma it was 69.4%; in the assay with SK-MEL-2 melanoma, 78.4%; with EKVX NSCLC it was 64.7%; in the assay on SN12C renal it was 53.5%. In addition, the growth in the assay with UO-31 renal was 49.7%; in the assay with TK-10 renal it was 83.9%; with ACHN renal, 61.3%; with CAKI-1 renal, 34.2%; with A498 renal, 118%; in the assay with CCRF-CEM leukemia it was 49.4%. The growth in the assay with MOLT-4 leukemia is 41.1%.
On to `COc1ccc(/C=C/C(=O)c2ccc(N3CCN(C)CC3)cc2)c(C(F)(F)F)c1`, for which the growth is -68.5% (active) with HCT-15 colon; -52% (active) in the assay with HT29 colon; 97.7% in the assay with SNB-75 CNS; 54.5% in the assay on SNB-19 CNS; 5.33% (active) with U251 CNS; 43.5% in the assay on PC-3 prostate. Moreover, the growth is 36.7% in the assay with SK-MEL-5 melanoma; -31.4% (active) with UACC-62 melanoma; -86.4% (active) with LOX IMVI melanoma; 94.6% in the assay with SK-MEL-2 melanoma; 49% with EKVX NSCLC; 42.5% with SN12C renal. The growth in the assay on UO-31 renal was 44.2%; in the assay with TK-10 renal it was 71.7%; in the assay on ACHN renal it was 55.6%; in the assay on CAKI-1 renal it was 41.4%; with A498 renal it was 59.5%; in the assay with CCRF-CEM leukemia, 27.3%. The growth in the assay with MOLT-4 leukemia was 10.8%.
With `CC(=C(c1ccc(OCCCN(C)C)cc1)c1ccc(OCCCN(C)C)cc1)c1ccccc1`, the growth was -92.1% (active) in the assay on HCT-15 colon; -78.4% (active) with HT29 colon; -77.5% (active) in the assay on SNB-75 CNS; -98.1% (active) in the assay with SNB-19 CNS; -86.1% (active) with U251 CNS; -74.2% (active) in the assay on PC-3 prostate. Moreover, the growth was -100% (active) in the assay with SK-MEL-5 melanoma; -99.3% (active) in the assay with UACC-62 melanoma; -99.3% (active) with SK-MEL-28 melanoma; -86.5% (active) in the assay on SK-MEL-2 melanoma; -96.1% (active) in the assay with EKVX NSCLC; -96.8% (active) with SN12C renal. In addition, the growth is -99.9% (active) with UO-31 renal; -92% (active) in the assay on TK-10 renal; -99.2% (active) with ACHN renal; -100% (active) with CAKI-1 renal; -86.4% (active) in the assay on A498 renal; -65.9% (active) in the assay with CCRF-CEM leukemia.
